From PubChem BioAssay (Tox21)
Records with an inconclusive call do not appear. Some structures have more than one record in an assay (separate samples or runs), and their calls can disagree. Active and inactive are the calls of the source. Calls come from the whole dose curve; as a rule, active = well fitted cell-killing curve with a large enough effect in the repeat runs; inconclusive = weak or mixed curves; inactive = no such curve, though single readings can be large or run the other way.

test: qHTS assay to identify small molecule agonists of the peroxisome proliferator-activated receptor delta (PPARd) signaling pathway - cell viability counter screen (AID 743211); conditions: PPARd-bla HEK293H viability, CellTiter-Glo luminescence, 17 h; series mostly up to 62.6 µM; activity change, negative = cytotoxicity: at the top concentration; note: nearly all actives have a fitted effect of over 55% in size
Method in brief: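 Luminescent ATP viability assay (CellTiter-Glo, 30 min RT) in UAS-bla HEK293H cells carrying the PPAR delta reporter construct, 3000 cells/well, after a 17 h compound treatment at 37 C.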
% is set by controls: 0 for no effect and ±100 for the full control effect; potency is the fitted concentration of half-maximal effect.

Structure (SMILES)	activity change, negative = cytotoxicity	Potency
C/C=C/C=C/CCCCCCCO	-16.8% (inactive)	–
C=CC(C)=CCC=C(C)C	-0.803% (inactive)	–
CCOC(=O)/C=C/C(=O)O	-1.32% (inactive)	–
CNC(=O)N(c1ccccc1)c1ccccc1	-1.45% [at 81.1 µM] (inactive)	–
CC(Cl)C(Cl)Cl (stereo not drawn)	1.53% (inactive)	–
CC(C)c1nnc2ccc(-c3ocnc3-c3cc(F)ccc3F)cn12	-12.1% (inactive)	–
CCOC(=O)[C@@H](C)Oc1ccc(Oc2nc3ccc(Cl)cc3o2)cc1	1.06% (inactive)	–
CCCCCCCCCCCCCCC[C@H](O)[C@@H](N)CO	0.279% (inactive)	–
CC(=O)Oc1ccc2c(c1)CC[C@@H]1[C@@H]2CC[C@]2(C)[C@@H](O)CC[C@@H]12	2.54% (inactive)	–
C=CCOC(=O)/C=C\C(=O)OCC=C	0.116% [at 81.1 µM] (inactive)	–
CC1CC(O)CC(C)(C)C1 (stereo not drawn)	-14.2% (inactive)	–
COc1ccc(C(=O)c2cccc(O)c2)c(OC)c1	-3.12% (inactive)	–
CO[Si](C)(OC)OC	-14.3% (inactive)	–
Cc1nc2ccccc2s1	-8.4% [at 81.1 µM] (inactive)	–
CN(C)C(=O)Nc1ccc(Oc2ccc(Cl)cc2)cc1	-2.18% (inactive)	–
C[Si](NC1CCCCC1)(NC1CCCCC1)NC1CCCCC1	-19.2% (inactive)	–
Cc1oncc1C(=O)Nc1ccc(C(F)(F)F)cc1	–	54.9 µM (active) and inactive

Structure (SMILES)	activity change, negative = cytotoxicity	Potency
Cc1nc2ccccn2c(=O)c1CCN1CCC(C(=O)c2ccc(F)cc2)CC1	-19.3% (inactive)	–
CN1CCN(c2c(F)cc3c(=O)c(C(=O)O)cn4c3c2OCN4C)CC1	-25% [at 29.1 µM] (inactive)	–
[O]=[Bi]	2.23% [at 5.95 µM] (inactive)	–
CCC(C(=O)OCCOCCN(CC)CC)c1ccccc1 (stereo not drawn)	-1.11% (inactive)	–
CC(N)CN (stereo not drawn)	0.809% [at 81.1 µM] (inactive)	–
CCOC(=O)c1ccccc1C	-13.7% (inactive)	–
Nc1nccs1	0.366% (inactive)	–
CC[C@@H]([C@H](C)O)n1ncn(-c2ccc(N3CCN(c4ccc(OC[C@@H]5CO[C@@](Cn6cncn6)(c6ccc(F)cc6F)C5)cc4)CC3)cc2)c1=O	–	29.8 µM (active)
CN(C(=O)C(Cl)Cl)c1ccc(OC(=O)c2ccco2)cc1	7.46% (inactive)	–
CN1C(=O)CC(C)(c2ccccc2)C1=O (stereo not drawn)	7.88% (inactive)	–
N#C[C@@H]1C[C@@H]2C[C@@H]2N1C(=O)[C@@H](N)C12CC3CC(CC(O)(C3)C1)C2	-9.51% (inactive)	–
Cc1occc1C(=O)Nc1ccc(C(=O)N2CCC(F)(F)/C(=C\C(=O)N3CCC(N4CCCCC4)CC3)c3ccccc32)cc1	-25.6% [at 29.1 µM] (inactive)	–
OCC1CC=CCC1 (stereo not drawn)	16.5% (inactive)	–
O=C(c1ccc(O)cc1)c1ccc(Cl)cc1	-5.32% [at 81.1 µM] (inactive)	–
CO/N=C1\CN(c2nc3c(cc2F)c(=O)c(C(=O)O)cn3C2CC2)CC1CN (stereo not drawn)	-8.73% (inactive)	–
CCCCC(CC)C(=O)OCCOCCOCCOCCOC(=O)C(CC)CCCC (stereo not drawn)	4.72% (inactive)	–
